What all share (assay): NCI-60 one-dose screen, 48 h (100 = growth as untreated, 0 = no growth, -100 = all killed)
In one assay the test system is NCI-H522 lung. The note with it: 10 µM unless noted.
For a further assay, the system named is COLO 205 colon. Particulars: 10 µM.
In a further assay the test system is MALME-3M melanoma. Particulars: 10 µM unless noted.
In the next assay the test system is RXF 393 renal. The note with it: 10 µM unless noted.
The test system of the next assay is M14 melanoma. The note with it: 10 µM unless noted.
The next assay concerns U251 CNS. The note with it: 10 µM unless noted.
The subject of the next assay is LOX IMVI melanoma. The note with it: 10 µM unless noted.
A further assay deals with TK-10 renal. The note with it: 10 µM unless noted.
A further assay has as its system CAKI-1 renal. The note with it: 10 µM unless noted.
For another assay, the system named is CCRF-CEM leukemia. The note with it: 10 µM unless noted.
Another assay has as its system MOLT-4 leukemia. Particulars: 10 µM.
A further assay concerns SR leukemia. The note with it: 10 µM.
For the next assay, the system named is RPMI-8226 leukemia. Particulars: 10 µM unless noted.
In the next assay the test system is BT-549 breast. Particulars: 10 µM.
For the next assay, the system named is SW-620 colon. Particulars: 10 µM unless noted.
For another assay, the system named is SK-OV-3 ovarian. The note with it: 10 µM unless noted.
The subject of the next assay is HCT-116 colon. Particulars: 10 µM unless noted.
In a further assay the test system is EKVX NSCLC. The note with it: 10 µM unless noted.
A further assay has as its system HOP-92 NSCLC. Particulars: 10 µM unless noted.

About 83,000 compounds went through this panel and 20% of them were active in at least one assay; those are over-represented in the sample as a whole.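 Percent growth is the endpoint: 0 to 100 indicates growth inhibition (40 means 60% inhibition), 0 means no net growth, and negative values indicate cell death.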 Unmarked numbers belong to inactive results. Activity calls are given as the source filed them. Rule for the calls: active = growth percent below 10; inactive = the rest.

Consider `COc1cc2c(cc1OC)CN(C)C(C)C2` (stereo not drawn), for which the growth with NCI-H522 lung is 82.3%; in the assay with COLO 205 colon, 102%; in the assay on MALME-3M melanoma, 95.9%; in the assay on RXF 393 renal it was 118%; in the assay on M14 melanoma, 100%; in the assay with U251 CNS, 101%. Moreover, the growth is 95.1% in the assay on LOX IMVI melanoma; 101% with TK-10 renal; 101% with CAKI-1 renal; 100% in the assay with CCRF-CEM leukemia; 113% with MOLT-4 leukemia; 101% in the assay on SR leukemia. Further, the growth is 105% with RPMI-8226 leukemia, 115% in the assay on BT-549 breast and 100% with SW-620 colon.
Regarding `COc1ccc(/C=C\c2cc(OC)c(OC)c(OC)c2)cc1N/C=C\C(=O)c1c[nH]c2ccccc12`, the growth in the assay with NCI-H522 lung is -9.96% (active); in the assay with COLO 205 colon it was -65.6% (active); with MALME-3M melanoma it was 57.8%; in the assay on RXF 393 renal, 29.2%; with M14 melanoma, 11.3%; in the assay on U251 CNS it was 15.5%. Further, the growth was 19.6% in the assay on LOX IMVI melanoma; 60.1% in the assay on TK-10 renal; 5.7% (active) in the assay with CCRF-CEM leukemia; 14.4% in the assay with MOLT-4 leukemia; 2.48% (active) with SR leukemia; 19.5% in the assay on RPMI-8226 leukemia. Further, the growth with SK-OV-3 ovarian was 12.9%; in the assay with BT-549 breast it was 6.79% (active); in the assay with SW-620 colon, 24.7%; in the assay with HCT-116 colon it was 2.62% (active).
In the case of `O=[As]c1ccc(C(=O)c2ccc(Oc3ccccc3)cc2)cc1` (stereo not drawn), the growth in the assay on NCI-H522 lung was -95.4% (active); in the assay with COLO 205 colon, -89.2% (active); in the assay on MALME-3M melanoma it was -66.2% (active); with RXF 393 renal, -100% (active); with M14 melanoma, -94.1% (active); with U251 CNS, -100% (active). In addition, the growth in the assay with LOX IMVI melanoma is -91.2% (active); in the assay with EKVX NSCLC, -80.8% (active); with TK-10 renal, -98.8% (active); in the assay on CCRF-CEM leukemia, -33.1% (active); with MOLT-4 leukemia it was -25.2% (active); in the assay with SR leukemia, -23.9% (active). For the same compound, the growth is -49.2% (active) in the assay on RPMI-8226 leukemia; -100% (active) in the assay on SK-OV-3 ovarian; -98.8% (active) in the assay with BT-549 breast; -82.6% (active) with SW-620 colon; -99.2% (active) in the assay on HCT-116 colon.
Turning to `NC(Cc1ccc(O)cc1)C(=O)N/N=C/c1ccc(N(CCCl)CCCl)cc1` (stereo not drawn), the growth was 82.1% in the assay with HOP-92 NSCLC; 95.3% with RXF 393 renal; 93.6% with M14 melanoma; 44.4% in the assay with LOX IMVI melanoma; 92.7% with EKVX NSCLC; 115% with TK-10 renal. The growth in the assay on CAKI-1 renal is 25.9%; in the assay with CCRF-CEM leukemia, 27.9%; with MOLT-4 leukemia it was 29.8%; in the assay on SR leukemia, 18%; with SK-OV-3 ovarian, 90%; in the assay on BT-549 breast, 73.3%. For the same compound, the growth with SW-620 colon is 86.9%; in the assay on HCT-116 colon, 84%.
As to `ClCCN(CCCl)c1ccc(C=NCCc2c[nH]c3ccccc23)cc1`, the growth was 92.4% with NCI-H522 lung; 106% in the assay on COLO 205 colon; 76.7% with MALME-3M melanoma; 56.1% with RXF 393 renal; 91.6% with M14 melanoma; 72.6% in the assay with U251 CNS. Further, the growth was 74.7% with LOX IMVI melanoma; 106% with EKVX NSCLC; 23.5% with CAKI-1 renal; 54.1% in the assay with CCRF-CEM leukemia; 63.1% in the assay with MOLT-4 leukemia; 31.9% in the assay with SR leukemia. The growth in the assay on RPMI-8226 leukemia is 85.6%; in the assay with SK-OV-3 ovarian, 81%; in the assay on BT-549 breast it was 81.9%; with SW-620 colon, 84.4%; in the assay with HCT-116 colon, 79%.
With `O=C1C=CC(=O)C2C1C1(Cl)C(Cl)=C(Cl)C2(Cl)C1(Cl)Cl` (stereo not drawn), the growth with HOP-92 NSCLC is 15.7%; in the assay with MALME-3M melanoma, 49.2%; with RXF 393 renal it was 23.9%; with M14 melanoma it was 44.4%; in the assay on U251 CNS, 60.8%; in the assay on LOX IMVI melanoma it was 50.5%. Besides, the growth is 41.3% in the assay on EKVX NSCLC; 71.5% in the assay with TK-10 renal; 51.8% with CAKI-1 renal; 60.4% in the assay on CCRF-CEM leukemia; 59.5% in the assay with MOLT-4 leukemia; 36.5% with SR leukemia. For the same compound, the growth was 67.9% with RPMI-8226 leukemia, 36.4% with BT-549 breast and 64.7% with SW-620 colon.
With `Nc1c(Br)cc2c3c(cccc13)-c1ccccc1-2`, the growth is 25% in the assay with HOP-92 NSCLC; 88.2% in the assay on COLO 205 colon; 80.2% with RXF 393 renal; 58.5% in the assay with M14 melanoma; 60.1% with U251 CNS; 53.7% with LOX IMVI melanoma. The growth was 53.1% in the assay with EKVX NSCLC; 57.4% in the assay with CAKI-1 renal; 48.8% with CCRF-CEM leukemia; 53.8% with MOLT-4 leukemia; 9.02% (active) with SR leukemia; 87.7% in the assay on SK-OV-3 ovarian. Moreover, the results for the growth with BT-549 breast and in the assay with SW-620 colon were 91.8% and 90.4%, respectively.
Take `[N-]=[N+]=NC(C(=O)O)c1ccccc1` (stereo not drawn): the growth with NCI-H522 lung is 87.3%; in the assay with COLO 205 colon, 104%; with MALME-3M melanoma, 106%; with RXF 393 renal it was 140%; with M14 melanoma, 101%; in the assay with U251 CNS, 104%. In addition, the growth was 100% with LOX IMVI melanoma; 99.7% in the assay on EKVX NSCLC; 91.8% in the assay on CAKI-1 renal; 83.9% with SR leukemia; 99.5% in the assay on SK-OV-3 ovarian; 107% in the assay on SW-620 colon. Moreover, in the assay with HCT-116 colon, the growth was 101%.
As for `COc1ccc(C2=NN(c3ccccc3)C(c3sc(N(CCCl)CCCl)nc3Cl)C2)cc1` (stereo not drawn), the growth is 71% in the assay with NCI-H522 lung; 92.1% with COLO 205 colon; 99.3% with MALME-3M melanoma; 110% in the assay on RXF 393 renal; 93.6% in the assay with M14 melanoma; 94.4% in the assay with U251 CNS. Besides, the growth is 89.8% in the assay with LOX IMVI melanoma; 86% in the assay with EKVX NSCLC; 69.4% with CAKI-1 renal; 86.1% with CCRF-CEM leukemia; 67.5% with MOLT-4 leukemia; 86.1% in the assay with SR leukemia. The growth in the assay with SK-OV-3 ovarian was 75.9%; in the assay with BT-549 breast, 108%; in the assay on SW-620 colon it was 92.5%; in the assay on HCT-116 colon it was 67%.
As for `CC(CC(C#N)(c1ccccc1)c1ccccc1)N1CCOCC1` (stereo not drawn), the growth is 83.5% in the assay on HOP-92 NSCLC; 101% in the assay with COLO 205 colon; 120% in the assay with MALME-3M melanoma; 112% in the assay on RXF 393 renal; 114% in the assay on M14 melanoma; 99.2% in the assay on U251 CNS. The growth in the assay with LOX IMVI melanoma is 102%; in the assay with CAKI-1 renal it was 92.9%; with CCRF-CEM leukemia, 99.5%; with MOLT-4 leukemia, 82.3%; with SR leukemia, 84.3%; in the assay with RPMI-8226 leukemia, 103%. The growth with SK-OV-3 ovarian was 109%; in the assay on BT-549 breast, 111%; in the assay on SW-620 colon it was 106%; with HCT-116 colon, 106%.

These data come from PubChem BioAssay (NCI).
